In PubChem BioAssay (NCATS) one finds Potency data, which are given here for 26 molecules.

The nature of experiment [1]: qHTS for Inhibitors of Plasmodium falciparum (DD2) proliferation (AID 504314). Further: potency means the concentration at half of the fitted maximal effect. In short, it runs like this:
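Normalization used 0.29 uM artemisinin as full inhibition and DMSO as baseline. Parasitized erythrocytes were exposed to compounds for 72 h (37C, 5% CO2), then lysed with saponin/Triton buffer containing SYBR Green I.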

The nature of experiment [2]: qHTS for Inhibitors of Plasmodium falciparum (GB4) proliferation (AID 504315). Further: nearly all actives have a fitted effect of over 50% in size. Further: potency means the concentration at half of the fitted maximal effect. In outline:
(§1)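 Parasite growth measured as SYBR Green DNA fluorescence (ex 485, em 535 nm) after overnight lysis following 72 h culture at 37 °C, 0.3% parasitemia, 2.5% hematocrit. Values normalized against DMSO and 0.29 uM artemisinin controls, with plate-stack correction.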
(qHTS replaces the single test concentration by a dilution series.)

Experiment [3] can be described thus: qHTS for Inhibitors of Plasmodium falciparum (7G8) proliferation (AID 504316). Further: nearly all actives have a fitted effect of over 65% in size. Further: potency means the concentration at half of the fitted maximal effect. In outline:
as §1

The nature of experiment [4]: qHTS for Inhibitors of Plasmodium falciparum (HB3) proliferation (AID 504318). Further: nearly all actives have a fitted effect of over 60% in size. Further: potency means the concentration at half of the fitted maximal effect. In outline:
as §1

The nature of experiment [5]: qHTS for Inhibitors of Plasmodium falciparum (CP250) proliferation (AID 504320). Further: potency means the concentration at half of the fitted maximal effect. In outline:
as §1

The target of experiment [6] is Atrial natriuretic peptide receptor 1 (Homo sapiens) (UniProt P16066). In words: Natriuretic polypeptide receptor (hNpr1) antagonism - Pilot CMLD screen (AID 1347052; calls by dose curve;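 further: HEK293 cells with hNpr1 stimulated by hNppA peptide at 0.1 nM; cGMP level read as GloSensor luciferase luminescence after agonist stimulation; series mostly up to about 9.2 µM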).
Chain of Atrial natriuretic peptide receptor 1 (Homo sapiens) (P16066 whole entry, looked up): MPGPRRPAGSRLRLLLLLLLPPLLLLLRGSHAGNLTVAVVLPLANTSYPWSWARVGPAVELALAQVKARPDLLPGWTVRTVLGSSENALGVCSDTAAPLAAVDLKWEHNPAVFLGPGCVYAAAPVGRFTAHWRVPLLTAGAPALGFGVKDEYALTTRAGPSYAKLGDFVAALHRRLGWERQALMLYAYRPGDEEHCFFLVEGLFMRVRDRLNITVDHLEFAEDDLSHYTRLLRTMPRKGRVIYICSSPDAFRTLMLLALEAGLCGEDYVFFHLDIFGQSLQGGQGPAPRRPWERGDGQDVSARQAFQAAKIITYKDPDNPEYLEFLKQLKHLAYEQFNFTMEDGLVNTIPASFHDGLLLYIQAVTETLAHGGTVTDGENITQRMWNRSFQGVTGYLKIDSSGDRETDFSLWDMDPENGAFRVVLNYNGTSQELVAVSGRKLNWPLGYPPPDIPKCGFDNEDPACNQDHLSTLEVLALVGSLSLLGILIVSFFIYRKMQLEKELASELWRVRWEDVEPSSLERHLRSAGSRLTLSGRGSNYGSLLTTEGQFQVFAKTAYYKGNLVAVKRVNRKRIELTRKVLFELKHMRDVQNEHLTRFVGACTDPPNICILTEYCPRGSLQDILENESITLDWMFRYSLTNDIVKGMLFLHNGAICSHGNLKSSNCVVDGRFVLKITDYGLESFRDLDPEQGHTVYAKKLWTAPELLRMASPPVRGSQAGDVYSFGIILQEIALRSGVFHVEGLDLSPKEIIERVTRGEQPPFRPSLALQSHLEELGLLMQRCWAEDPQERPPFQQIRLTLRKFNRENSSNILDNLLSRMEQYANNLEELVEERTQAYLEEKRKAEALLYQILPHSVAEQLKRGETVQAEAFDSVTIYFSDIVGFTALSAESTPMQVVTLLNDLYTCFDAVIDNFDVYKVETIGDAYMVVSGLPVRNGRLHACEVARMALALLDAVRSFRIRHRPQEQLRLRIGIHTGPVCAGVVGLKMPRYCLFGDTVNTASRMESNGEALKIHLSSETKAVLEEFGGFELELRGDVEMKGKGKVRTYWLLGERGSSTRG

Several values for one entry are separate records, joined by “and”; a condition that tells them apart may be missing. Equal values may be shown once. Results filed as inconclusive are left out. Some structures have more than one record in an assay (separate samples or runs), and their calls can disagree. Activity calls are given as the source filed them. Unless noted, the call rests on the fitted dose curve; in most records, active means well fitted curve in the direction sought with a large enough effect; inconclusive means small, poorly fitted or top-dose-only effect, or another doubt; inactive means no such curve, though single readings can be large; an effect the other way counts as inactive or inconclusive.

`CCCCC1=CC2=C(c3ccco3)C(=O)C(C)(OC(=O)c3ccc(OC)cc3)C(=O)C2=CN1C(CO)CO` (stereo unspecified): the Potency entry in experiment [1], in experiment [2], in experiment [3], in experiment [4], in experiment [5] and in experiment [6] was “inactive” throughout.
As to `CC#CCN1C(=O)NC(c2ccccc2)C(C#N)=C1C` (stereo unspecified), the Potency result in experiment [1], in experiment [2], in experiment [3], in experiment [4], in experiment [5] and in experiment [6] was “inactive” in each case.
As to `COc1cccc2c1[C@H](C=Cc1ccccc1)[C@@H]([C@H](O)COC(C)=O)OC2`, the Potency result in experiment [1], in experiment [2], in experiment [3], in experiment [4], in experiment [5] and in experiment [6] was “inactive” in each case.
On to `CCN1C(=O)N(C)C(c2ccccc2)C(C(C)=O)=C1C` (stereo unspecified), for which the Potency result in experiment [1], in experiment [2], in experiment [3], in experiment [4], in experiment [5] and in experiment [6] was “inactive” in each case.
With `COC(=O)C[C@H]1c2ccccc2C2=C(C[C@@H](C)[C@H]3C(=O)NC(=O)[C@@H]23)N1C(=O)OC`, the Potency entry in experiment [1], in experiment [2], in experiment [3], in experiment [4], in experiment [5] and in experiment [6] was “inactive” each time.
For `COCCN1C(=O)NC(c2ccco2)C(C(=O)OC)=C1C` (stereo unspecified), the Potency result in experiment [1], in experiment [2], in experiment [3], in experiment [4], in experiment [5] and in experiment [6] was “inactive” each time.
For `COC(=O)C1=C(C)N(Cc2ccccc2)C(=NCc2cc(OC)c(OC)c(OC)c2)NC1CCc1ccccc1` (stereo unspecified), the Potency in experiment [1] is 1.06 µM (active); in experiment [2] it was 849 nM (active); in experiment [3], 1.51 µM (active); in experiment [4] it was 2.94 µM (active); in experiment [5], 1.07 µM (active). Moreover, the Potency result in experiment [6] is “inactive”.
Consider `CCOC(=O)NN=C1C[C@@H](O)[C@@H](O)[C@@H]2[C@H]3C(=O)N(Cc4ccc5c(c4)OCO5)C(=O)[C@@H]3CC[C@@H]12`, for which the Potency entry in experiment [1], in experiment [2], in experiment [3], in experiment [4], in experiment [5] and in experiment [6] was “inactive” in each case.
As to `COC1=C[C@H](C(=O)NCc2ccc(OC)cc2)C(C)C(c2ccccc2)CC1=O` (stereo partly specified), the Potency result in experiment [1], in experiment [2], in experiment [3], in experiment [4], in experiment [5] and in experiment [6] was “inactive” in each case.
Consider `C=CCNC(=O)N1C2=NC(C(=O)OC)=C(C(=O)OC)[C@@H]3N(C)c4ccccc4[C@]23C[C@H]1CO`, for which the Potency result in experiment [1], in experiment [5] and in experiment [6] was “inactive” each time. The Potency entry in experiment [2] is “inactive and 1.9 µM (active)”; in experiment [3], “inactive and 1.69 µM (active)”; in experiment [4] it was “inactive and 2.94 µM (active)”.
In the case of `CC1(OC(=O)c2cccs2)C(=O)C=C2C=C(c3ccsc3)OC=C2C1=O` (stereo unspecified), the Potency result in experiment [1], in experiment [2], in experiment [3], in experiment [4], in experiment [5] and in experiment [6] was “inactive” each time.
Consider `COCC1=Cc2cc3c(cc2C(C(C(=O)OC)C(=O)OC)N1C(=O)OC)OCO3` (stereo unspecified), for which the Potency entry in experiment [1], in experiment [2], in experiment [3], in experiment [4], in experiment [5] and in experiment [6] was “inactive” in each case.
In the case of `COC(=O)CC=C[C@@H](C)[C@@H](C=NO[C@H](C)c1cn([C@H](CO)Cc2ccccc2)nn1)NS(=O)(=O)c1ccc(C)cc1`, the Potency entry in experiment [1], in experiment [2], in experiment [3], in experiment [4], in experiment [5] and in experiment [6] was “inactive” throughout.
With `C#CCN1C(=O)CC[C@@]23C1=NC(C(=O)OC)=C(C(=O)OC)[C@@H]2N(C)c1ccccc13`, the Potency entry in experiment [1], in experiment [2], in experiment [3], in experiment [4], in experiment [5] and in experiment [6] was “inactive” each time.
As for `COc1ccc2c(c1)C(=O)[C@@H](OC(=O)Nc1cc(OC)c(OC)c(OC)c1)[C@H](c1ccc(OC)c(Br)c1)O2`, the Potency result in experiment [1], in experiment [2], in experiment [3], in experiment [4], in experiment [5] and in experiment [6] was “inactive” throughout.
Consider `CCCCC1=CC2=C(c3ccco3)C(=O)C(C)(OC(=O)c3ccc(OC)cc3)C(=O)C2=CN1CC1CC1` (stereo unspecified), for which the Potency entry in experiment [1], in experiment [2], in experiment [3], in experiment [4], in experiment [5] and in experiment [6] was “inactive” in each case.
Take `COC(=O)CC=C1c2ccc(OC)cc2[C@@H](OC)[C@@H]1C`: the Potency entry in experiment [1], in experiment [2], in experiment [3], in experiment [4], in experiment [5] and in experiment [6] was “inactive” throughout.
Take `COC(=O)c1nnc(C(=O)NCc2ccccc2)c2[nH]c3ccccc3c12`: the Potency result in experiment [1], in experiment [2], in experiment [3], in experiment [4], in experiment [5] and in experiment [6] was “inactive” throughout.
`CCCCc1nc2c(c3c1C[C@H](C)OC3)CN(C(=O)Cc1cccs1)CC2`: the Potency result in experiment [1], in experiment [2], in experiment [3], in experiment [4], in experiment [5] and in experiment [6] was “inactive” throughout.
As for `COC(=O)[C@H]1O[C@@H](c2cc(OC)c(C)c(OC)c2OCc2ccccc2)[C@H](C)[C@H]2O[C@@]12C`, the Potency result in experiment [1], in experiment [2], in experiment [3], in experiment [4], in experiment [5] and in experiment [6] was “inactive” each time.
As to `COC(=O)CCCC1=CC2=C(c3ccccc3)C(=O)C(C)(OC(=O)C3CCCC3)C(=O)C2=CN1CCN1CCOCC1` (stereo unspecified), the Potency result in experiment [1], in experiment [2], in experiment [3], in experiment [4], in experiment [5] and in experiment [6] was “inactive” in each case.
Turning to `COc1cccc([C@H](O)Cn2cc(-c3ccc(CON=C(C)C)cc3)nn2)c1`, the Potency entry in experiment [1], in experiment [2], in experiment [3], in experiment [4], in experiment [5] and in experiment [6] was “inactive” each time.
For `FC(F)(F)c1cc(NC(=S)NC(c2ccccc2)c2ccccc2)cc(C(F)(F)F)c1`, the Potency in experiment [1] is 1.34 µM (active) and inactive; in experiment [2] it was 1.51 µM (active) and inactive; in experiment [3], 536 nM (active) and inactive; in experiment [4] it was 757 nM (active) and inactive; in experiment [5], 1.2 µM (active) and inactive. Also, in experiment [6], the Potency result is “inactive”.
`CC[C@H](C)[C@@H](NC(=O)O[C@@H]1C(=O)c2ccc(OC)cc2O[C@H]1c1ccc2c(c1)OCO2)C(=O)OC`: the Potency entry in experiment [1], in experiment [2], in experiment [3], in experiment [4], in experiment [5] and in experiment [6] was “inactive” each time.
`COCCN1C(=O)N[C@@H](c2ccccc2)[C@H](C(C)=O)[C@H]1C`: the Potency result in experiment [1], in experiment [2], in experiment [3], in experiment [4], in experiment [5] and in experiment [6] was “inactive” in each case.
For `C=CCN1C=C2C(=O)C(C)(OC(=O)C3CCCC3)C(=O)C=C2C=C1c1ccsc1` (stereo unspecified), the Potency entry in experiment [1], in experiment [2], in experiment [3], in experiment [4], in experiment [5] and in experiment [6] was “inactive” in each case.
